# Source: PubChem BioAssay
# Many of the other results were omitted from the sample, so hits are more common in it than they were.
# RmlCD inh mix: inhibitors of RmlC and RmlD coupled enzymes; 110,000 compounds, 0.39% hits; AID 1532; inhibition, % at 5.5 µM; RmlC/RmlD coupled enzyme inhibition, 384-well mixture HTS; in the data active means inhibition above about 30%, passing the limit was not always enough; inconclusive means no clear call, values can overlap the other calls
# HIV RNase H inh-1: inhibitors of HIV-1 reverse transcriptase RNase H. P04585. RT-RNase H RNA/DNA duplex cleavage, fluorescence. 65,000 compounds, 1.9% hits. inhibition, % at 10 µM; in the data active means inhibition above about 50%
# HIV RNase H inh-2: confirmation of HIV-1 reverse transcriptase RNase H inhibitors. shares compounds with HIV RNase H inh-1. Recombinant RT RNase H, fluorescent RNA/DNA duplex cleavage. inhibition, % at 10 µM. 1,000 compounds, 39% hits. AID 651; in the data active means inhibition above about 48%; inconclusive means no clear call, values can overlap the other calls
# * = called active by the depositor; ? = inconclusive; . = not tested or not shown.
SMILES,RmlCD inh mix,HIV RNase H inh-1,HIV RNase H inh-2
COc1ccc(N2CCN(c3ccc(NC(=O)c4ccc5c(c4)OCO5)cc3C#N)CC2)cc1,10,17,.
COc1cc(OC)c(C2CC(=O)N3CN(C)CSC3=C2C#N)cc1OC (stereo unspecified),-11,76*,57*
CCCN1CCN(CCCNC(=O)Cn2ncc3c4ccccc4n(C)c3c2=O)CC1,8,-8,.
Cc1cc(NC(=O)C2CC(c3ccc(F)cc3)=NO2)n(-c2ccccc2)n1 (stereo unspecified),9,-30,.
O=C(O)C1CCCCC1C(=O)NCCc1ccc(Cl)cc1 (stereo unspecified),-8,-3,.
O=C(CSc1nnc(-c2ccc(O)cc2)o1)Nc1ccc2c(c1)OCCO2,-1,.,.
COC(=O)CSc1nc2cc(C)ccc2cc1C#N,6,2,.
CCC(NC(=O)OC(C)(C)C)C(=O)Oc1cc(C)cc2oc(=O)c3c(c12)CCC3 (stereo unspecified),-6,.,.
CSc1ccc(Cn2nnc(C(=O)Nc3ccc(C)c(C)c3)c2N)cc1,5,.,.
c1ccc(Cc2nn3c(COc4ccccc4)nnc3s2)cc1,26,93*,64*
Cc1cc(C(=O)O)c2ccccc2n1,-9,.,.
COC(=O)c1cc(-c2c(C)oc3cc(OC(C)C)ccc3c2=O)c(C)o1,-1,-11,.
COc1ccc(OC)c(CNC(=O)C2CCN(S(=O)(=O)N3CCCC3)CC2)c1,3,-12,.
O=C1CC(Sc2ncccn2)C(=O)N1c1ccccc1C(F)(F)F (stereo unspecified),-8,70*,0
COCc1n[nH]c(=S)n1-c1cccc2ccccc12,2,4,.
CCc1cc(C(=O)c2ccccc2OC)c(N)s1,-14,-27,.
NC(=O)c1ccccc1NC(=O)NC1CCCCC1,2,.,.
Nc1c(C(=O)NCc2ccccc2)sc2nc(N3CCOCC3)c3c(c12)CCCC3,-123,.,.
Cc1ccc(NCCC(=O)c2ccc(Br)cc2)cc1,-18,.,.
CN1CCCC1CCNc1ccc2sc3ccccc3c(=O)c2c1 (stereo unspecified),-11,.,.
C(=N\n1cnnc1)/c1ccc2ncccc2c1,8,-14,.
CC(CCc1ccc(O)cc1)NCCc1ccc(O)c(O)c1 (stereo unspecified),10,.,.
Cc1oc2cc(O)ccc2c(=O)c1N1C(=O)c2ccccc2C1=O,4,3,.
O=C(NCC(=O)N(c1cccc(F)c1)C(C(=O)NCC1CCCO1)c1ccccc1)c1ccco1 (stereo unspecified),-15,-3,.
CCN1C(=C2C(=O)c3ccccc3C2=O)C=Cc2ccccc21,15,-10,.
SMILES,RmlCD inh mix,HIV RNase H inh-1,HIV RNase H inh-2
CCc1cc2c(CN3CCN(C)CC3)cc(=O)oc2cc1O,-2,0,.
Cc1csc(NC(=O)CSc2nnnn2C)n1,-3,.,.
S=C(c1ccc(-c2ccccc2Cl)o1)N1CCOCC1,-17,95*,51*
COc1ccc2cc(C(=O)NCc3ccco3)c(=O)oc2c1,14,-17,.
O=C(Nc1ccc2nc(-c3ccco3)c(-c3ccco3)nc2c1)N1CCCCCC1,3,97*,53*
COc1cc(NS(=O)(=O)c2ccc(NC(=O)CSC3=NCCS3)cc2)nc(OC)n1,.,54*,45
CCOC(=O)c1sc(=S)n(CC)c1N,6,-10,.
COC(=O)c1c(N)n(-c2ccc(N3CCOCC3)cc2)c2nc3ccccc3nc12,.,0,.
Nc1sc2c(c1C(=O)NC1CCS(=O)(=O)C1)CCC2 (stereo unspecified),-38,66*,74*
N#CC1=C(N)SC(N)=C(C#N)C1c1c(Cl)cccc1Cl,1,-12,.
O=C(CN1C(=O)c2ccccc2C1=O)Nc1ccccc1C(=O)NC1CCCCC1,11,.,.
Cc1nnc(NC(=O)C2CCCO2)s1 (stereo unspecified),-7,32,.
N#Cc1c(NC(=O)CSc2ncnc3sccc23)oc(-c2ccco2)c1-c1ccco1,2,74*,19
COc1ccc(OC)c(N=c2oc3c(OC)cccc3cc2C(=O)NCc2ccco2)c1,-16,88*,.
COc1ccc(Cn2nnnc2C(c2cccnc2)N2CCN(c3ccc(O)cc3)CC2)cc1 (stereo unspecified),-6,80*,85*
COc1ccc(OCC(=O)Nc2cccc(-c3nc4ccccc4o3)c2)cc1,0,9,.
COC(=O)c1ccccc1S(=O)(=O)N(Cc1cc2cc3c(cc2[nH]c1=O)OCO3)C1CCCCC1,.,53*,52*
CC1(C)CC(=O)C(C2(O)C(=O)NC(=O)NC2=O)=C(O)C1,3,-4,.
CC(=Nc1ccc(C)c(C)c1)C1=C(O)CCC1=O,51,-12,.
O=C1C2ON(c3ccc(Br)cc3)C(c3cccnc3)C2C(=O)N1C1CCCCC1 (stereo unspecified),.,64*,33
O=C(Nc1ccc2c(c1)OCO2)C(c1ccc(Cl)cc1)N1CCC2(CC1)OCCO2 (stereo unspecified),-1,-3,.
O=c1[nH]c(-c2ccc(Cl)cc2)nc2c1cnn2-c1ccccc1,-8,9,.
Clc1cccc(CSc2nnc(-c3c[nH]c4ccccc34)o2)c1,-12,.,.
Cc1cc(C)c(C#N)c(=N)o1,.,93*,74*
COc1ccc(-c2c3c([nH]c(=S)c2C#N)CCC3)cc1,12,81*,25
SMILES,RmlCD inh mix,HIV RNase H inh-1,HIV RNase H inh-2
CC(C)NC(=O)c1cc(C(=O)c2cc(Cl)ccc2O)coc1=N,4,-8,.
COc1ccc(-c2csc(C)n2)cc1,5,.,.
CCOC(=O)c1[nH]c2ccc(OC)cc2c1NC(=O)CN1CCC2(CC1)OCCO2,34,74*,33
O=C(C1=C(O)C(=O)N(CCCN2CCOCC2)C1c1ccccn1)c1cccs1 (stereo unspecified),.,-8,.
CCOC(=O)N1CCN(c2ccccc2O)CC1,3,.,.
N#Cc1c(SCC(=O)Nc2nccs2)nc2c(c1-c1ccco1)CCCC2,-14,82*,61*
S=C(c1ccc(-c2ccc(Cl)c(Cl)c2)o1)N1CCOCC1,8,66*,0
Cc1ccc(S(=O)(=O)N2CCC(C(=O)Nc3ccc4c(c3)COC4=O)CC2)cc1,-15,1,.
c1ccc2c(c1)[nH]c1nc(SCCN3CCOCC3)nnc12,26,83*,0
O=C1C=Cc2ccccc2C1=O,-34,95*,67*
O=C(NC1CCCC1)c1ccc2nc(-c3ccco3)c(-c3ccco3)nc2c1,.,83*,4
CCOC(=O)C1=C(CSc2nc(-c3ccccc3)ccc2C#N)OC(N)=C(C#N)C1c1ccccc1 (stereo unspecified),30,.,.
CC(=O)Nc1nnc(S(N)(=O)=O)s1,-16,-7,.
CSc1nnc(-c2ccc(O)cc2)n1C,-11,-1,.
Cc1cc(N2CCCCC2)nc(SCc2ccc(C#N)cc2)n1,8,-37,.
c1ccc2c(c1)CCN(c1nc3cc4c(cc3s1)OCO4)C2,-5,43,.
